# Screening data as filed in PubChem.
# Shown are actives, neighbours in structure and some others; about 2.5% of the full set was active somewhere.
# Marburg entry inh: qHTS for inhibitors of binding or entry into cells for Marburg Virus | 300,000 tested, 1.8% active | Marburg virus pseudotyped entry inhibition, cell reporter | Potency, µM (highest dose often 37.8 µM), without a hit: top-dose activity change, negative = inhibition, actives largely listed as inhibitors | AID 540276, 2011; calls by dose curve; tested in HEK293 cells
# LASV entry inh: qHTS for Inhibitors of binding or entry into cells for Lassa Virus; Lassa virus pseudotype entry inhibition, cell reporter; Potency, µM (top dose mostly 37.9 µM), for inactives: top-dose activity change, negative = inhibition, most hits filed as inhibitors; 300,000 tested, 1.2% active; AID 540256, 2011; calls by dose curve; tested in HEK293 cells; further: nearly all actives have a fitted effect of over 50% in size
# VACV Venus inh: qHTS for Stage-Specific Inhibitors of Vaccinia Orthopoxvirus: Venus Reporter Primary qHTS | Potency, µM (titrated, usually from 36.5 µM), without a hit: at the highest dose activity change, negative = inhibition, usual class: inhibitors | Vaccinia virus Venus reporter expression, fluorescence | 330,000 tested, 0.46% active; calls by dose curve; tested in A549 cells; further: nearly all actives have a fitted effect of over 30% in size
# VACV mCherry inh: qHTS for Stage-Specific Inhibitors of Vaccinia Orthopoxvirus: mCherry Reporter Primary qHTS. Vaccinia virus mCherry reporter infection, fluorescence. Potency, µM (doses to about 36.5 µM), inactives show at the top dose activity change, negative = inhibition, usual class: inhibitors. 310,000 tested, 0.63% active. AID 720579, 2013; calls by dose curve; tested in A549 cells; further: nearly all actives have a fitted effect of over 35% in size
# Active calls of the source: *; i = inactive; ? = inconclusive; nt = no result shown; [ ] = remark or other dose. On the % scale 0 is the no-effect control and ±100 the full control effect; potency means the concentration at half of the fitted maximal effect.
SMILES,Marburg entry inh,LASV entry inh,VACV Venus inh,VACV mCherry inh
COc1ccc(C(=O)Nc2ccc3c(c2)N(C2CCCC2)C(=O)c2ccccc2S3)cc1OC,nt,1.3µM*,0%,-8%
Cc1ccc(-c2noc(CSc3nnc(Cc4ccccc4)n3-c3ccc(Cl)cc3)n2)cc1,?,1.6µM*,nt,nt
Cc1cc(C(=O)Nc2ccccc2-c2nc(CNC(=O)C3COc4ccccc4O3)c(C)o2)c(C)o1 (stereo not given),nt,nt,17%,-1%
O=C(Nc1ccc(Cl)cc1Cl)[C@@H]1CC=C[C@@H]2CCN(C3CC3)C(=O)[C@@H]21,nt,nt,-6%,-16%
COC(=O)C[C@H]1SC(=O)NC1=O,0%,nt,nt,nt
CN(C)c1cc2c3ccccc3ccc2c2ccccc12,nt,nt,-6%,-13%
CC(C)(CNc1ccc([N+](=O)[O-])cc1Cl)N1CCOCC1,-12%[46.1 µM],2%[46.1 µM],18%,-13%
CN(C)c1ccc(C=O)c(O)c1,nt,nt,-9%,-13%
C1=C(c2ccc3c(c2)CN(Cc2cccn2-c2ncccn2)CCO3)Cc2ccccc21,nt,nt,-5%,-11%
CCOC(=O)N1CCN(C(=O)c2ccc3c(c2)N(C)C(=O)/C(=C\c2ccc(OCC)c(OC)c2)S3)CC1,11µM*,5µM*,?,?
CCOC(=O)c1ccccc1N/C=C/C(=O)c1cccs1,?,-3%,-20%,-26%
O=C(OCC1OC(OC(=O)c2cc(O)c(O)c(OC(=O)c3cc(O)c(O)c(O)c3)c2)[C@@H](OC(=O)c2cc(O)c(O)c(OC(=O)c3cc(O)c(O)c(O)c3)c2)C(OC(=O)c2cc(O)c(O)c(OC(=O)c3cc(O)c(O)c(O)c3)c2)C1OC(=O)c1cc(O)c(O)c(OC(=O)c2cc(O)c(O)c(O)c2)c1)c1cc(O)c(O)c(OC(=O)c2cc(O)c(O)c(O)c2)c1 (stereo not given in full),0.35µM*,11µM*,nt,nt
CC1CN(CCS(=O)(=O)c2cc(Cl)ccc2Cl)CC(C)O1 (stereo not given),2%,-24%,?,11µM*
O=C1c2cccc(NCCNCCO)c2C(=O)c2cccc(NCCNCCO)c21,5µM*,?,?,?
Cc1nc2ccccn2c1C(=O)N/N=C/c1ccc([N+](=O)[O-])o1,nt,nt,7.1µM*,?
CCOC(=O)c1c(NC(=O)CSc2nc3cccnc3n2C)sc(C(C)=O)c1C,10µM*,-10%,-4%,-10%
N=c1c(C(=O)NCc2ccccc2)cc2c(=O)n3ccccc3nc2n1Cc1ccco1,11µM*,-27%,-19%,-28%
COC(=O)c1sc(NC(=O)c2cc3c(s2)CCCC3)nc1C,11%,-22%,nt,nt
Cc1ccc(OCC(=O)N2CCN(c3nnc(-c4ccc(C)cc4)c4ccccc34)CC2)cc1,4.1µM*,?,nt,nt
O=C(Nc1ccc(F)cc1)Nc1cc(OCC(F)(F)F)cc(OCC(F)(F)F)c1,8.9µM*,18µM*,?,10µM*
O=C(CCCc1nc2ccccc2s1)N1CCN(S(=O)(=O)c2cccs2)CC1,10µM*,?,-14%,-22%
Cc1ccc(-c2cc(=O)c3cc(C)ccc3[nH]2)cc1,8.2µM*,15µM*,?,0%
COc1cc(C(Nc2ccccn2)c2ccc3ccc(C)nc3c2O)cc(OC)c1O (stereo not given),?,?,?,13µM*
C#C[C@]1(O)CC[C@H]2[C@@H]3CCC4=Cc5oncc5C[C@]4(C)[C@H]3CC[C@@]21C,nt,nt,-20%,0%
COc1ccccc1NC(=O)c1cnc2n(c1=O)CCS2,-12%,-4%,-14%,-23%
SMILES,Marburg entry inh,LASV entry inh,VACV Venus inh,VACV mCherry inh
CCC(C)NC(=O)CSc1ccc(S(=O)(=O)N(C)C2CCCCC2)cn1 (stereo not given),?,4µM*,-13%,-21%
O=C(Nc1ccc(N2CCCCC2)cc1)c1ccccc1,?,7.3µM*,-18%,-21%
CCCCN(CCCC)CC(O)c1cc(Cl)cc2c1-c1ccc(Cl)cc1C2=Cc1ccc(Cl)cc1 (stereo not given),nt,nt,-3%,-13%
COc1ccccc1N1CCN(C(=O)c2cc(C(C)(C)C)oc2C)CC1,10µM*,-29%[46.1 µM],-14%,-31%
Cc1noc(C)c1COc1cccc(C(=O)NCCc2c[nH]c3ccccc23)c1,?,10µM*,-18%,?
O=C1C=CC(=O)N1c1ccccc1N1C(=O)C=CC1=O,?,11µM*,?,-5%
CN1C(=S)N2CCCN2C1c1ccccc1 (stereo not given),2%,11%,-1%,i
C[C@H](N)C(=O)OC(C)(C)Cc1ccc(Cl)cc1,-14%,nt,nt,nt
O=C(Nc1cccnc1)c1ccc(F)cc1,14%,0%,-28%,?
O=C(CCl)N1N=C(c2ccco2)CC1c1cccs1 (stereo not given),?,-27%,?,8.9µM*
CC(=O)Oc1ccc2ccccc2c1C(NC(=O)Cc1ccccc1)c1ccc(Cl)cc1 (stereo not given),?,5%,?,28µM*
COc1ccc2c(c1)C13CCCCC1C(C2)N(C)CC3 (stereo not given),11µM*,?,nt,nt
Cc1c(C(=O)N2CCCCC2)oc2ccc(S(=O)(=O)N3CC(C)CC(C)C3)cc12 (stereo not given),11µM*,?,?,nt
O=C(OCc1cccc(F)c1)c1ccc2c(c1)-c1ccccc1C2=O,-1%,?,-21%,-25%
COc1ccc(-c2cn3c(n2)sc2cc(C(=O)NCc4ccccc4)ccc23)cc1,nt,-14%[46.1 µM],-28%,?
Cc1cc(Cl)c(S(=O)(=O)N2CCN(c3ccc(F)cc3)CC2)cc1OCC(=O)NC1CCCCC1,10µM*,?,nt,nt
CCOC(=O)c1c(CSc2nc(C)cc(C)c2C#N)n(C)c2cc(Br)c(OC(C)=O)cc12,-3%,?,-1%,-9%
O=[N+]([O-])c1ccc(CNc2ccc(Cl)cc2)s1,?,3.5µM*,-12%,-25%
CC(C)N(C(=O)[C@H]1C[C@H](CC(=O)NCc2cccc(C(F)(F)F)c2)C(=O)N2CCc3c([nH]c4ccc(Cl)cc34)[C@]12C)C(C)C,nt,nt,11µM*,?
Cc1nc(NCc2c(F)cccc2F)sc1-c1ccn(CCN2CCOCC2)n1,nt,nt,-3%,-10%
COc1cccc(Nc2nccc(-c3cnn4ncccc34)n2)c1,nt,0.56µM*,nt,nt
O=C(NN=Cc1c(O)ccc2ccccc12)c1ccncc1,3.2µM*,3.2µM*,?,2.5µM*
c1ccc([C@@H]2CO2)cc1,nt,nt,-13%,-13%
O=C(N/N=C/c1ccc([N+](=O)[O-])o1)c1ccncc1,-23%[46.1 µM],?,4%[7.34 µM],i[7.34 µM]
CCc1n[n+](CC(=O)c2ccccc2)c(N)s1,?,7.9µM*,-12%,-11%
